Measurements as given in PubChem BioAssay (EPA / NIEHS).
Results filed as inconclusive are left out. The source made the active and inactive calls. How the source made its calls, unless noted: active means hit-call score of the fitted dose curve at least 0.9, where 1 is the maximum; inconclusive means response in the unintended direction; inactive means score below 0.9.

Assays:
[1] = TAMU_HCS_1.5hr_SingleDonor1434_Cytotoxicity: Cytotoxicity Assessment using High-content Screening (HCS) Fluorescent Imaging for the Texas A&M University (TAMU) 1.5-hr Human Induced Pluripotent Stem Cell (iPSC)-derived Cardiotoxicity Assay (AID 2284234)
Method in brief: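 Human iPSC-derived cardiomyocytes dosed at 0.2, 1, 10, 100 uM final (0.5% DMSO) for 90 min at 37 C. Hoechst 33342-stained nuclei counted by 10x high-content imaging; POD is EC10, a 10% drop in total cell count versus DMSO.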

[2] = TAMU_PeakParms_SingleDonor1434_QT: Texas A&M University (TAMU) 1.5-hr Human Induced Pluripotent Stem Cell (iPSC)-derived Cardiomyocytes Calcium (Ca+2) Flux Assay for Cardiotoxicity: QT (decay-rise ratio) (AID 2284235)
Method in brief: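 iPSC-derived cardiomyocytes (single donor 1434) dosed at 0.2, 1, 10, 100 uM final in 0.5% DMSO, 90 min at 37C. Ca2+ flux fluorescence decay/rise ratio; EC05 (5% increase versus DMSO) as POD, excluding beat-arrest and severe-notch data.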

[3] = VALA_TUBHUV_Agonist_CellCount: Viability Assessment in the VALA Sciences human Umbilical Vein Endothelial Tubule Formation (TUBHUV) Agonism Assay (AID 2284309)
Method in brief: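 HUVEC co-cultured 1:3 with HDF for 3 days in 10 ng/ml VEGF, then compounds added in VEGF medium for a further 3 days (72 h). Nuclear-stain/CD31 imaging cell count. Positive-direction fit versus 0.1% DMSO vehicle.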

[4] = CCTE_Mundy_HCI_Cortical_NOG_BPCount: CCTE's Neurite Outgrowth Assay in rat cortical cells for Branch Point Count, Mundy Lab (AID 2284237; active means hit-call score of the fitted dose curve at least 0.9, where 1 is the maximum; inactive means score below 0.9)
Method in brief: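 Measured 50.33 h after dosing, this morphology endpoint uses rat primary cortical cultures labelled for betaIII-tubulin. Branch points are quantified by high-content imaging, with DMSO as negative control and baseline.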

[5] = CCTE_Mundy_HCI_hNP1_Casp3_7: CCTE's Caspase-Glo 3/7 Assay in human neuroprogenitor cells for Apoptosis, Mundy Lab (AID 2284240; active means hit-call score of the fitted dose curve at least 0.9, where 1 is the maximum; inactive means score below 0.9)
Method in brief: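 Luminescent caspase-3/7 readout, 26.5 h post-dose, in human neural progenitor cells from WA09 embryonic stem cells. Cells grew 40–44 h at 37 °C, 5% CO2 before chemical addition. Activity analysed as signal increase over DMSO baseline.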

[6] = CCTE_Mundy_HCI_Cortical_Synap_Neur_Matur_NeuronCount: CCTE's Synaptogenesis and Neurite Maturation Assay in rat cortical cells for Neuron Count, Mundy Lab (AID 2284242)
Method in brief: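 Neuron number was scored by automated high-content imaging of Hoechst- and MAP2-labelled rat primary cortical cells. Glial growth was arrested with AraC at DIV 5, compounds were applied from DIV 7, and cultures ended at DIV 12.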

[7] = IUF_NPC2c_oligodendrocyte_migration_120hr: Leibniz Research Institute for Environmental Medicine (IUF) 120-hour Neural Progenitor Cell Migration Assay for Oligodendrocyte Migration (NPC2c) (AID 2284297; active means hit-call score of the fitted dose curve at least 0.9, where 1 is the maximum; inactive means score below 0.9;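 further: O4-positive oligodendrocyte migration distance divided by radial glia migration distance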)
Method in brief: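 Human fetal cortex-derived neural progenitor spheres (0.3 mm) were plated on poly-D-lysine/laminin in N2 differentiation medium and exposed to 7 concentrations for 120 h, with half-medium renewal at day 3. Oligodendrocyte migration distance was normalized to radial glia migration, relative to DMSO.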

[8] = IUF_NPC2a_radial_glia_migration_120hr: Leibniz Research Institute for Environmental Medicine (IUF) 120-hour Neural Progenitor Cell Migration Assay for Radial Glia Migration (NPC2a) (AID 2284298; active means hit-call score of the fitted dose curve at least 0.9, where 1 is the maximum; inactive means score below 0.9)
Method in brief: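 Single 0.3 mm primary human fetal-cortex (GW 16-19) NPC spheres were plated on poly-D-lysine/laminin in N2 differentiation medium and exposed from day 0 for 120 h, half-medium refreshed day 3. Migration distance came from Hoechst nuclei-density imaging, relative to DMSO.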

[9] = IUF_NPC2a_radial_glia_migration_72hr: Leibniz Research Institute for Environmental Medicine (IUF) 72-hour Neural Progenitor Cell Migration Assay for Radial Glia Migration (NPC2a) (AID 2284299; active means hit-call score of the fitted dose curve at least 0.9, where 1 is the maximum; inactive means score below 0.9)
Method in brief: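 Primary hNPC spheres, fetal brain GW 16-19, on PDL/laminin; DMEM/F12 3:1 + 1% N2. Compound dosed day 0, 7 conc. + SC, half-medium refresh day 3. 72 h brightfield, migration distance core-to-front (um), 4 directions averaged.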

[10] = IUF_NPC2b_neuronal_migration_120hr: Leibniz Research Institute for Environmental Medicine (IUF) 120-hour Neural Progenitor Cell Migration Assay for Neuron Migration (NPC2b) (AID 2284300; active means hit-call score of the fitted dose curve at least 0.9, where 1 is the maximum; inactive means score below 0.9)
Method in brief: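 Primary human fetal cortex neural progenitor spheres (0.3 mm) plated on poly-D-lysine/laminin in N2 differentiation medium, exposed 120 h with half-medium refresh at day 3. TUBB3-stained neuron distance from sphere core, normalized to radial glia migration, versus DMSO.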

[11] = IUF_NPC3_neuronal_differentiation_120hr: Leibniz Research Institute for Environmental Medicine (IUF) 120-hour Neuronal Differentiation Assay (NPC3) (AID 2284301; active means hit-call score of the fitted dose curve at least 0.9, where 1 is the maximum; inactive means score below 0.9)
Method in brief: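 Human fetal (GW 16-19) neural progenitor spheres (0.3 mm) plated on poly-D-lysine/laminin in N2 differentiation medium, exposed 120 h at 37C with half-medium renewal day 3; 7 concentrations. TUBB3+ cells as % of Hoechst nuclei, CNN-identified; DMSO baseline.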

[12] = IUF_NPC4_neurite_length_120hr: Leibniz Research Institute for Environmental Medicine (IUF) 120-hour Neuronal Morphology Assay for Neurite Length (NPC4) (AID 2284302; active means hit-call score of the fitted dose curve at least 0.9, where 1 is the maximum; inactive means score below 0.9)
Method in brief: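 Human fetal neural progenitor spheres (0.3 mm) plated on poly-D-lysine/laminin in N2 differentiation medium, exposed from day 0 for 120 h with half-medium refresh at day 3, 37C. Mean neurite length (um) of TUBB3-positive neurons from skeletonized immunostaining images; DMSO ≤0.1%.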

[13] = IUF_NPC5_oligodendrocyte_differentiation_120hr: Leibniz Research Institute for Environmental Medicine (IUF) 120-hour Oligodendrocyte Differentiation Assay (NPC5) (AID 2284304);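 further: primary human fetal neural progenitor spheres plated to migrate and differentiate; share of O4-positive cells among Hoechst nuclei found by CNN image analysis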
Method in brief: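 Primary human fetal (GW 16-19) neural progenitor spheres (0.3 mm) plated on poly-D-lysine/laminin in N2 differentiation medium, exposed from day 0 for 120 h with half-medium refresh at day 3; O4-positive cells as percent of Hoechst nuclei, CNN-identified, versus DMSO.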

[14] = IUF_NPC4_neurite_area_120hr: Leibniz Research Institute for Environmental Medicine (IUF) 120-hour Neuronal Morphology Assay for Neurite Area (NPC4) (AID 2284305)
Method in brief: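 Human fetal neural progenitor spheres (0.3 mm) plated on poly-D-lysine/laminin in N2 differentiation medium, exposed 120 h (7 concentrations, DMSO ≤0.1%, half-medium refresh day 3). Fixed, TUBB3 immunostained; mean neurite area per neuron by Omnisphero skeletonization.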

[15] = IUF_NPC2-5_cytotoxicity_72hr: Cytotoxicity Assessment at 72 hours in the Leibniz Research Institute for Environmental Medicine (IUF) Neural Progenitor Cell Migration and Differentiation Assay for Cytotoxicity (NPC2-5) (AID 2284306);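 further: LDH release into supernatant measured by resorufin fluorescence marking membrane damage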
Method in brief: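 Human fetal primary neural progenitor spheres (0.3 mm) plated on poly-D-lysine/laminin in N2 differentiation medium, exposed from day 0 at 37C. LDH-dependent resazurin-to-resorufin fluorescence in supernatant at 72 h; 7 concentrations, DMSO at most 0.1%.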

[16] = IUF_NPC2-5_cytotoxicity_120hr: Cytotoxicity Assessment at 120 hours in the Leibniz Research Institute for Environmental Medicine (IUF) Neural Progenitor Cell Migration and Differentiation Assay (NPC2-5) (AID 2284307)
Method in brief: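 Human fetal neural progenitor spheres (0.3 mm, GW 16-19 cortex) were plated on poly-D-lysine/laminin in N2 differentiation medium and exposed for 120 h, with half-medium refresh at day 3. LDH release into supernatant was read by resorufin fluorescence.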

[17] = IUF_NPC2-5_cell_number_120hr: Cell Number Assessment at 120 hours in the Leibniz Research Institute for Environmental Medicine (IUF) Neural Progenitor Cell Migration and Differentiation Assay (NPC2-5) (AID 2284308; active means hit-call score of the fitted dose curve at least 0.9, where 1 is the maximum; inactive means score below 0.9;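 further: count of Hoechst-stained nuclei in migration zone around plated human neural progenitor spheres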)
Method in brief: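 Primary human fetal neural progenitor spheres (GW 16-19, 0.3 mm) plated on poly-D-lysine/laminin in N2 differentiation medium, exposed from day 0 for 120 h with half-medium refresh at day 3; Hoechst-positive nuclei counted in migration area versus DMSO control.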

[18] = VALA_TUBHUV_Antagonist_CellCount: Viability Assessment in the VALA Sciences human Umbilical Vein Endothelial Tubule Formation (TUBHUV) Antagonism Assay (AID 2284310)
Method in brief: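 HUVEC co-cultured with HDF (1:3) 3 days in 10 ng/ml VEGF, then 3 days with compounds in VEGF medium. Fixed, nuclear stain and CD31 immunofluorescence, imaged; cell counts fitted versus 0.1% DMSO, loss of signal read as lower viability.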

[19] = CCTE_Mundy_HCI_hNP1_CellTiter: CCTE's Cell Titer-Glo 2 Assay in human neuroprogenitor cells for Viability, Mundy Lab (AID 2284241)
Method in brief: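 Viability read as luminescent ATP content (CellTiter-Glo, 30 min room temperature) twenty-four hours after dosing, relative to DMSO. Cells: WA09-derived hNP1 neuroprogenitors on poly-L-ornithine/laminin, plated 40 to 44 hours before chemical.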

[20] = CCTE_Mundy_HCI_Cortical_NOG_NeuronCount: CCTE's Neurite Outgrowth Assay in rat cortical cells for Neuron Count, Mundy Lab (AID 2284236);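 further: neurons counted by imaging betaIII-tubulin and Hoechst stained cortical cells; cells exposed to compound for about 48 hours before fixation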
Method in brief: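 Read-out: neuron number by high-content imaging of betaIII-tubulin (Alexa Fluor-488) and Hoechst-labelled rat primary cortical cells.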

For `O=C(O)CCCCC(=O)O`, which outcome [1] is on record?
Its outcome is “inactive”.

And the outcome [2]?
The outcome was “inactive”.

For `CCCCC(CC)COC(=O)CC(C(=O)OCC(CC)CCCC)S(=O)(=O)O` (centres undefined), which AC50 [3] is on record?
The AC50 was 7.22 µM (active).

With `OC[C@@H](O)[C@@H](O)[C@H](O)[C@H](O)CO` as the compound, how does the outcome [4] read?
Its outcome is “inactive”.

What about the outcome [5] of the same compound?
The outcome was “inactive”.

What about the outcome [6] of the same compound?
Its outcome is “inactive”.

And the outcome [7]?
The outcome was “inactive”.

And the outcome [8]?
The outcome was “inactive”.

What about the outcome [9] of the same compound?
Its outcome is “inactive”.

And the outcome [10]?
Its outcome is “inactive”.

What about the outcome [11] of the same compound?
Its outcome is “inactive”.

What about the outcome [12] of the same compound?
Its outcome is “inactive”.

What about the outcome [13] of the same compound?
The outcome was “inactive”.

What about the outcome [14] of the same compound?
The outcome was “inactive”.

And the outcome [15]?
Its outcome is “inactive”.

And the outcome [16]?
The outcome was “inactive”.

What about the outcome [17] of the same compound?
The outcome was “inactive”.

And the outcome [3]?
Its outcome is “inactive”.

Which outcome [1] does the source give for `COC(=O)c1ccc(O)cc1` here?
The outcome was “inactive”.

And the outcome [2]?
The outcome was “inactive”.

And the outcome [3]?
The outcome was “inactive”.

And the outcome [18]?
The outcome was “inactive”.

Which results are given for `CC(=O)Oc1ccccc1C(=O)O`?
outcome [1]: inactive; outcome [2]: inactive; outcome [4]: inactive; outcome [5]: inactive; outcome [19]: inactive; outcome [7]: inactive; outcome [8]: inactive; outcome [9]: inactive; outcome [10]: inactive; outcome [11]: inactive; outcome [12]: inactive; outcome [15]: inactive; outcome [16]: inactive; outcome [17]: inactive

Which outcome [3] does the source give for `Oc1ccc2ccccc2c1N=Nc1ccccc1` here?
The outcome was “inactive”.

Which results are given for `O=c1[nH]cc(F)c(=O)[nH]1`?
outcome [1]: inactive; outcome [2]: inactive; AC50 [5]: 23.8 µM (active); outcome [6]: inactive

Which outcome [1] does the source give for `CCCc1cc(=O)[nH]c(=S)[nH]1` here?
The outcome was “inactive”.

And the outcome [20]?
The outcome was “inactive”.

And the outcome [5]?
Its outcome is “inactive”.

And the outcome [6]?
Its outcome is “inactive”.

And the outcome [3]?
The outcome was “inactive”.

With `CCOc1ccc2c(c1)C(C)=CC(C)(C)N2` as the compound, how does the AC50 [1] read?
Its AC50 is 50 µM (active).

What about the outcome [2] of the same compound?
Its outcome is “inactive”.

For `C[Si]1(C)O[Si](C)(C)O[Si](C)(C)O[Si](C)(C)O1`, which outcome [4] is on record?
The outcome was “inactive”.

And the outcome [5]?
The outcome was “inactive”.

And the outcome [7]?
The outcome was “inactive”.

What about the outcome [8] of the same compound?
The outcome was “inactive”.

And the outcome [9]?
The outcome was “inactive”.

What about the outcome [10] of the same compound?
Its outcome is “inactive”.

And the outcome [11]?
The outcome was “inactive”.

And the outcome [12]?
The outcome was “inactive”.

What about the outcome [13] of the same compound?
Its outcome is “inactive”.

What about the outcome [14] of the same compound?
The outcome was “inactive”.

What about the outcome [15] of the same compound?
Its outcome is “inactive”.

What about the outcome [16] of the same compound?
Its outcome is “inactive”.

What about the outcome [17] of the same compound?
The outcome was “inactive”.

Which AC50 [3] does the source give for `Cc1cc(NC(=O)C(=O)O)cc(C)c1Oc1ccc(O)c2c1CCC2` here?
Its AC50 is 91.7 µM (active).

And the AC50 [18]?
Its AC50 is 81.2 µM (active).

For `O=c1c(O)c(-c2ccc(O)c(O)c2)oc2cc(O)cc(O)c12`, which outcome [3] is on record?
The outcome was “inactive”.
